PubChem BioAssay (Tox21)
Results filed as inconclusive are left out. The source made the active and inactive calls. Unless noted, calls follow the shape of the dose curve; as a rule, active = well fitted curve in the direction sought with a large enough effect in the repeat runs; inconclusive = weak or mixed curves; inactive = no such curve, though single readings can be large; an effect the other way counts as inactive or inconclusive.

How the values were obtained:
[1] = qHTS assay to identify small molecule HDAC inhibitors (AID 1259364); also: top concentration of the series differs between compounds; nearly all actives have a fitted effect of over 45% in size
In short: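 Homogeneous cell-based luminescent assay of endogenous class I/II HDAC activity; HCT-116 cells, 2 h compound exposure, 30 min HDAC-Glo development at RT.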

[2] = qHTS assay to identify small molecule HDAC inhibitors - cell viability counter screen (AID 1259365); also: series mostly up to about 92 µM; nearly all actives have a fitted effect of over 50% in size
In short: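 After overnight seeding at 1,500 cells per well, wild-type HCT-116 cultures took up compounds in DMSO for 2hr at 37 C. Viable cell content came from luminescence with CellTiter-Glo.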

[3] = qHTS assay to identify small molecule agonists of the sonic hedgehog signaling (Shh) pathway - cell viability counter screen (AID 1259366); also: nearly all actives have a fitted effect of over 50% in size
In short: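 Same-well cytotoxicity read. Gli1-Luc reporter 3T3 cells; compounds 24hr, 37C/5% CO2; CellTiter-Fluor fluorescence.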

[4] = qHTS assay to identify small molecule antagonists of the sonic hedgehog signaling (Shh) pathway - cell viability counter screen (AID 1259367); also: nearly all actives have a fitted effect of over 55% in size
In short: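 Using CellTiter-Fluor, viability of Gli1-Luc reporter 3T3 cells is read by fluorescence in the wells used for the Shh luciferase assay. Treatment lasts 23 hr with conditioned medium, then reagent 1 hr at 37C.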

[5] = qHTS assay to identify small molecule agonists of the sonic hedgehog signaling (Shh) pathway (AID 1259368; calls by dose curve;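 also: NIH/3T3-derived 3T3Gli1-Luc cells carrying a stable Gli1-driven firefly luciferase reporter; series mostly up to about 92 µM; nearly all actives have a fitted effect of over 15% in size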)
In short: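 Steps: seed 3T3 Gli1-Luc cells, incubate 4 hr at 37 C, pin-transfer compounds in DMSO alongside a positive control, incubate 24 hr, add luciferase detection reagent, wait 30 min at room temperature, read luminescence.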

[6] = qHTS assay to identify small molecule antagonists of the sonic hedgehog signaling (Shh) pathway (AID 1259369; calls by dose curve; also: nearly all actives have a fitted effect of over 45% in size)
In short: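 Inhibition of Shh signalling is measured as reduced Gli1-response-element firefly luciferase output in an NIH/3T3-derived stable reporter clone stimulated with conditioned medium for 24hr.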

[7] = target: Estrogen receptor beta (Homo sapiens) (UniProt Q92731); assay: qHTS assay to identify small molecule agonists of the estrogen receptor beta (ER-beta) signaling pathway (AID 1259377; active = well fitted activation curve with a large enough effect in the signal ratio in the repeat runs, not every such curve was filed as active; the % refers to the signal ratio)
Chain of Estrogen receptor beta (Homo sapiens) (Q92731 whole entry, looked up): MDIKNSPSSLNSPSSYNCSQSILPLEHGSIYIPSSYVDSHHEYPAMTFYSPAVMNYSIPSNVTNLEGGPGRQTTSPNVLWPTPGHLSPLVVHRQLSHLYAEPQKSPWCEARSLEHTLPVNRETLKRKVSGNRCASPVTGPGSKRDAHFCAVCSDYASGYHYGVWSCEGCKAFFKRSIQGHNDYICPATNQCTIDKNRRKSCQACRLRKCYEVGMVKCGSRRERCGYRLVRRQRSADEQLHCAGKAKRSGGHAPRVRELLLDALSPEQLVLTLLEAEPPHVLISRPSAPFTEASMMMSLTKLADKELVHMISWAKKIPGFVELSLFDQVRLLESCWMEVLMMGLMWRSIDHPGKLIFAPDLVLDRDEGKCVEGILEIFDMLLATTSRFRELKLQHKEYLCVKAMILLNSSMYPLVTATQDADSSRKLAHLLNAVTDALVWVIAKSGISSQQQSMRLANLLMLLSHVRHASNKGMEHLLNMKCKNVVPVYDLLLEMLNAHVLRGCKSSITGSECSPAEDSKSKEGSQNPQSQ
In short: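 Read-out: beta-lactamase FRET fluorescence. Cell line: ER-beta-UAS-bla HEK293T in 2% charcoal-stripped FBS. Exposure: 16 hr at 37C. Substrate step: 2 h at room temperature.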

[8] = target: Estrogen receptor beta (Homo sapiens) (UniProt Q92731); assay: qHTS assay to identify small molecule antagonists of the estrogen receptor beta (ER-beta) signaling pathway (AID 1259378; active = well fitted inhibition curve with a large enough effect in the signal ratio in the repeat runs, not every such curve was filed as active; the % refers to the signal ratio)
In short: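 Antagonist mode: compounds added to beta-lactamase reporter HEK293T ER-beta-UAS cells stimulated with E2 (1nM final), 16 hr at 37C. LiveBLAzer B/G FRET substrate, 2 hours room temperature, fluorescence read-out.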

[9] = qHTS assay to identify small molecule agonists of the androgen receptor (AR) signaling pathway in the presence of an antagonist - cell viability counter screen (AID 1259379);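 also: MDA-kb2 human breast cancer cells carrying an MMTV luciferase reporter; series mostly up to about 92 µM; nearly all actives have a fitted effect of over 25% in size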
In short: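 Fluorescence from CellTiter-Fluor, added after 15 hr and read 1 hr later, gave cell viability. Cells were MDA-kb2 exposed to compounds (15 concentrations) in the presence of 3.0uM nilutamide at 37C, 0% CO2.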

[10] = qHTS assay to identify small molecule agonists of the estrogen receptor beta (ER-beta) signaling pathway - cell viability counter screen (AID 1259380); also: nearly all actives have a fitted effect of over 30% in size
In short: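 Same-well viability counter screen. Cells: ER-beta-UAS-bla HEK293T, plated 6 hr before compound, in 2% charcoal-stripped FBS. Compound exposure 16 hr, 37C; viability by CellTiter-Glo luminescence after 30 min at room temperature.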
% is scaled to controls: 0 for no effect and ±100 for the full control effect.

O=C(O)CCCCCC(=O)O
inactive: Potency [1] | outcome [2] | outcome [3] | outcome [4] | outcome [5] | Potency [6] | Potency [7] | Potency [8] | outcome [9] | outcome [10]

OCC1(CO)COCOC1
inactive: Potency [1] | outcome [2] | outcome [3] | outcome [4] | outcome [5] | Potency [6] | Potency [7] | Potency [8] | outcome [9] | outcome [10]

CC(=O)C(C)O (stereo not given)
inactive: Potency [1] | outcome [2] | outcome [3] | outcome [4] | outcome [5] | Potency [6] | Potency [7] | Potency [8] | outcome [9] | outcome [10]

CSc1cnccn1
inactive: Potency [1] | outcome [2] | outcome [3] | outcome [4] | outcome [5] | Potency [6] | Potency [7] | Potency [8] | outcome [9] | outcome [10]

CCCSSCCC
inactive: Potency [1] | outcome [2] | outcome [3] | outcome [4] | outcome [5] | Potency [6] | Potency [7] | Potency [8] | outcome [9] | outcome [10]

O=C1CCC(=O)N1Cl
inactive: Potency [1] | outcome [2] | outcome [3] | outcome [4] | outcome [5] | Potency [6] | Potency [7] | Potency [8] | outcome [9] | outcome [10]

CCCCCC/C=C/C(=O)OC
inactive: Potency [1] | outcome [2] | outcome [3] | outcome [4] | outcome [5] | Potency [6] | Potency [7] | Potency [8] | outcome [9] | outcome [10]

CCOCCOCC
inactive: Potency [1] | outcome [2] | outcome [3] | outcome [4] | outcome [5] | Potency [6] | Potency [7] | Potency [8] | outcome [9] | outcome [10]

O=C1CCCCO1
inactive: Potency [1] | outcome [2] | outcome [3] | outcome [4] | outcome [5] | Potency [6] | Potency [7] | Potency [8] | outcome [9] | outcome [10]

CC(=O)c1cc(C)oc1C
inactive: Potency [1] | outcome [2] | outcome [3] | outcome [4] | outcome [5] | Potency [6] | Potency [7] | Potency [8] | outcome [9] | outcome [10]

CC(C)NC(=O)c1ccc(C=O)cc1
inactive: Potency [1] | outcome [2] | outcome [3] | outcome [4] | outcome [5] | Potency [6] | Potency [7] | Potency [8] | outcome [9] | outcome [10]

Cc1cc(-c2ccccc2)nnc1NCCN1CCOCC1
inactive: Potency [1] | outcome [2] | outcome [3] | outcome [4] | outcome [5] | Potency [6] | Potency [7] | Potency [8] | outcome [9] | outcome [10]

[O]=[Mo](=[O])=[O]
inactive: activity change, negative = inhibition [1] 3.49% [at 19 µM] | activity change, negative = cytotoxicity [2] 3.01% [at 19 µM] | viability change, negative = cytotoxic [3] 1.33% [at 19 µM] | viability change, negative = cytotoxic [4] 0.3% [at 19 µM] | activity change [5] -1.33% [at 18.9 µM] | activity change, negative = inhibition [6] -0.431% [at 19 µM] | activation [7] -1.75% [at 19 µM] | activity, negative = inhibition [8] 0.823% [at 19 µM] | activity change, negative = cytotoxicity [9] 2.34% [at 19 µM] | activity change, negative = cytotoxicity [10] 3.4% [at 19 µM]

COc1cc2c(cc1OC)CN(C(=O)[C@H](C)N[C@@H](CCc1ccccc1)C(=O)O)[C@H](C(=O)O)C2
inactive: Potency [1] | outcome [2] | outcome [3] | outcome [4] | outcome [5] | Potency [6] | Potency [7] | Potency [8] | outcome [9] | outcome [10]

O=C1c2ccccc2C(=O)c2cc(Cl)ccc21
inactive: activity change, negative = inhibition [1] -13.5% [at 8.39 µM] | activity change, negative = cytotoxicity [2] 6.08% [at 8.39 µM] | viability change, negative = cytotoxic [3] 3.28% [at 8.39 µM] | viability change, negative = cytotoxic [4] 1.09% [at 8.39 µM] | activity change [5] 1.3% [at 8.39 µM] | activity change, negative = inhibition [6] 20.2% [at 8.39 µM] | activation [7] 7.82% [at 8.39 µM] | activity, negative = inhibition [8] 3.18% [at 8.39 µM] | activity change, negative = cytotoxicity [9] 0.449% [at 8.39 µM] | activity change, negative = cytotoxicity [10] 1.14% [at 8.39 µM]

CCN1CCCC1CN (stereo not given)
inactive: Potency [1] | outcome [2] | outcome [3] | outcome [4] | outcome [5] | Potency [6] | Potency [7] | Potency [8] | outcome [9] | outcome [10]

CC(Oc1cc(Cl)ccc1Cl)C(=O)O (stereo not given)
inactive: Potency [1] | outcome [2] | outcome [3] | outcome [4] | outcome [5] | Potency [6] | Potency [7] | Potency [8] | outcome [9] | outcome [10]

C=C(C)[C@@H]1CC=C(C)C(=O)C1
inactive: Potency [1] | outcome [2] | outcome [3] | outcome [4] | outcome [5] | Potency [6] | Potency [7] | Potency [8] | outcome [9] | outcome [10]

C=CC(=O)OCC1CCCO1 (stereo not given)
inactive: Potency [1] | outcome [2] | outcome [3] | outcome [4] | outcome [5] | Potency [6] | Potency [7] | Potency [8] | outcome [9] | outcome [10]

CCCC(=O)Nc1ccc(OCC(O)CNC(C)C)c(C(C)=O)c1 (stereo not given)
inactive: Potency [1] | outcome [2] | outcome [3] | outcome [4] | outcome [5] | Potency [6] | Potency [7] | Potency [8] | outcome [9] | outcome [10]

O=[N+]([O-])c1c(Cl)cc(Cl)cc1Cl
inactive: Potency [1] | outcome [2] | outcome [3] | outcome [4] | outcome [5] | Potency [6] | Potency [7] | Potency [8] | outcome [9] | outcome [10]

CCO[Si](CC)(OCC)OCC
inactive: Potency [1] | outcome [2] | outcome [3] | outcome [4] | outcome [5] | Potency [6] | Potency [7] | Potency [8] | outcome [9] | outcome [10]
